Laboratory results from PubChem BioAssay (NCATS).
Results filed as inconclusive are left out. Active and inactive are the calls of the source. Calls come from the whole dose curve; as a rule, active = well fitted curve in the direction sought with a large enough effect; inconclusive = small, poorly fitted or top-dose-only effect, or another doubt; inactive = no such curve, though single readings can be large; an effect the other way counts as inactive or inconclusive.

Tests used:
[1] = biological target: Glutathione peroxidase 1 (Homo sapiens) (UniProt P07203); assay: Primary qHTS Assay for Inhibitors of Recombinant Selenoprotein Glutathione Peroxidase 1 (GPX1) (AID 1845191); note: nearly all actives have a fitted effect of over 65% in size; for activity, negative = inhibition: % is set by controls: 0 for no effect and ±100 for the full control effect
Glutathione peroxidase 1 (Homo sapiens), sequence (P07203 whole entry, looked up): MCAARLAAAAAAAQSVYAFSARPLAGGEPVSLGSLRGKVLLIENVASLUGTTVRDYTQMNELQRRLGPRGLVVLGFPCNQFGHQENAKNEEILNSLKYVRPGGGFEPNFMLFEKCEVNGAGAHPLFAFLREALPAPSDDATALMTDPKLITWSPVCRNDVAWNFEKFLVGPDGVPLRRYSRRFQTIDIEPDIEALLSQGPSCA
Summary of the method: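 10 nM GPX1 + cpd, 30 min RT; start w/ 1 mM GSH, 0.5 mM cumene hydroperoxide, 0.5 mM NADPH, 100 nM GR, 0.01% BSA; buffer 50 mM Tris-HCl pH 7.5, 2 mM EDTA, 150 mM NaCl; Fl 340/450, 0 & 15 min.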

[2] = biological target: Phospholipid hydroperoxide glutathione peroxidase GPX4 (Homo sapiens) (UniProt P36969); assay: Primary qHTS Assay for Inhibitors of Recombinant Selenoprotein Glutathione Peroxidase 4 (GPX4) (AID 1845192); note: nearly all actives have a fitted effect of over 65% in size; note: potency is the fitted concentration of half-maximal effect; for activity change, negative = inhibition: series mostly up to about 50 µM; % is set by controls: 0 for no effect and ±100 for the full control effect
Phospholipid hydroperoxide glutathione peroxidase GPX4 (Homo sapiens), sequence (P36969 whole entry, looked up): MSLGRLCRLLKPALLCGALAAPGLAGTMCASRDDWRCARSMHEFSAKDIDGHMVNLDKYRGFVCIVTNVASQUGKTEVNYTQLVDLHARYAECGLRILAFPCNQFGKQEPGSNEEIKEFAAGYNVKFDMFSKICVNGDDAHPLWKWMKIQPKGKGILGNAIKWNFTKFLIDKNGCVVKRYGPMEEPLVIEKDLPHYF
Summary of the method: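 NADPH consumption, followed by fluorescence at 340/450 nm between 0 and 15 min, reports GPX4 activity via coupled glutathione reductase (100 nM). Enzyme 200 nM was pre-exposed to compound 30 min; 0.5 mM cumene hydroperoxide and 1 mM GSH served as substrates.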

[3] = biological target: Luciferin 4-monooxygenase (Photinus pyralis) (UniProt P08659); assay: Primary firefly luciferase (FLuc) qHTS assay for identification of artifact compounds. (AID 1845220); note: nearly all actives have a fitted effect of over 60% in size;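 for activity change, negative = inhibition: series mostly up to about 54 µM; plate controls were DMSO vehicle for no effect and no enzyme for full effect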
Summary of the method: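 FLuc 10 nM; luciferin 10 uM; ATP 10 uM; Tris-acetate pH 7.6, Mg-acetate 10 mM; 15 min RT preincubation; 5 min reaction; luminescence.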

[4] = Primary fluorescence-based thiol-reactive (MSTI) qHTS assay for identification of artifact compounds. (AID 1845221); note: nearly all actives have a fitted effect of over 65% in size; note: potency is the fitted concentration of half-maximal effect;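 for activity change, negative = thiol reactive: series mostly up to about 54 µM; thiol-reactive compounds lower the probe fluorescence signal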
Summary of the method: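 MSTI probe at 4 uM final in 2% DMSO/PBS pH 7.4; compounds, 1 h at room temperature in dark. Fluorescence Ex/Em 525/598 nm, normalised to Acetyl-MSTI and MSTI, fitted to 4-parameter Hill.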

[5] = tested on: Nanoluciferase (engineered Oplophorus gracilirostris luciferase); assay: Primary Nanoluciferase (NLuc) qHTS assay for identification of artifact compounds. (AID 1845222);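 note: NLuc secreted into diluted conditioned medium of S16 cells; series mostly up to about 54 µM; 0% = DMSO and -100% = no enzyme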
Summary of the method: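 NLuc from S16 cell medium (1:55) plus test compounds, 15 min, room temperature. Luminescence after Nano-Glo (1:100) addition, 5 min.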

CCCCCCCCCCCCCCCC(=O)O[C@@H]1CC(C)=C(/C=C/C(C)=C/C=C/C(C)=C/C=C/C=C(C)/C=C/C=C(C)/C=C/C2=C(C)C[C@@H](OC(=O)CCCCCCCCCCCCCCC)CC2(C)C)C(C)(C)C1
active: Potency [2] 1.26 µM
inactive: Potency [1]

CN1CCN(CCCN2c3ccccc3Sc3ccccc32)CC1
inactive: Potency [1] | Potency [2]

CN1CCN(C2CCN(C(=O)Nc3cc(Oc4ccc(NC(=O)C5(C(=O)Nc6ccc(F)cc6)CC5)c(F)c4)ccn3)CC2)CC1
inactive: Potency [1] | Potency [2] | Potency [3] | Potency [4] | Potency [5]

CCN(CC)CCOC(=O)c1ccc(N)cc1Cl
inactive: Potency [1] | Potency [2]

CC#CCC(C)[C@H](O)/C=C/[C@@H]1[C@H]2C/C(=C/CCCC(=O)O)C[C@H]2C[C@H]1O (some centres undefined)
inactive: Potency [1] | Potency [2]

CCOC(=O)[C@@]1(CCCCCCOc2ccc(Cl)cc2)CO1
inactive: Potency [1] | Potency [2]

Nc1c(CC(=O)O)cccc1C(=O)c1ccccc1
inactive: Potency [1] | Potency [2]

Cc1cc(F)c(C(=O)Nc2cccc(-c3nncn3C(C)C)n2)cc1-n1cnc(C2CC2)c1
inactive: Potency [1] | Potency [2] | Potency [3] | Potency [4] | Potency [5]

CNc1cccc(CCOc2ccc3c(c2)CN(CC(F)(F)F)C(=O)[C@H](CC(=O)O)C3)n1
inactive: Potency [1] | Potency [2] | Potency [3] | Potency [4] | Potency [5]

CC(C)(S)C(=O)N[C@@H](CS)C(=O)O
inactive: Potency [1] | Potency [2]

CCc1cc2c(cc1CC)CC(NCC(O)c1ccc(O)c3[nH]c(=O)ccc13)C2 (centres undefined)
inactive: Potency [1] | Potency [2] | Potency [3] | Potency [4]

C=C(C(=O)OC)[C@@H]1CC=C2C=CC(=O)[C@H](C)[C@@]2(C)C1
inactive: Potency [1] | Potency [2] | Potency [3] | Potency [4] | Potency [5]

CCNC(=O)c1noc(-c2cc(Cl)c(O)cc2O)c1-c1ccc(OC)cc1
inactive: Potency [1] | Potency [2] | Potency [3] | Potency [4] | Potency [5]

O=C(Cn1c(=O)sc2ccc(Cl)cc21)N1CCN(CCO)CC1
inactive: Potency [1] | Potency [2]

CC1CCC/C=C/C(=O)c2c(O)cc(O)cc2CC(=O)O1 (centres undefined)
active: Potency [4] 11.9 µM
inactive: Potency [1] | Potency [2] | Potency [3] | Potency [5]

CN1CCC(c2cn(C)c3ccc(OS(=O)(=O)c4c(F)cccc4F)cc23)CC1
inactive: Potency [1] | Potency [2] | Potency [3] | Potency [4] | Potency [5]

CC(CCC1(O)OC2CC3C4CC=C5C[C@@H](O[C@@H]6O[C@H](CO)[C@@H](O[C@@H]7O[C@@H](C)[C@H](O)[C@@H](O)[C@H]7O)[C@H](O)[C@H]6O[C@@H]6O[C@@H](C)[C@H](O)[C@@H](O)[C@H]6O)CC[C@]5(C)C4CC[C@]3(C)[C@@]2(O)[C@@H]1C)CO[C@@H]1O[C@H](CO)[C@@H](O)[C@H](O)[C@H]1O (some centres undefined)
inactive: Potency [1] | Potency [2] | outcome [3] inactive [at 11.6 µM] | activity change, negative = thiol reactive [4] 40.3% [at 11.5 µM] | activity, negative = inhibition [5] 0% [at 11.6 µM]

CON=C1C[C@]2(C[C@@H]3C[C@@H](C/C=C(\C)C[C@@H](C)/C=C/C=C4\CO[C@@H]5[C@H](O)C(C)=C[C@@H](C(=O)O3)[C@]45O)O2)O[C@H](/C(C)=C/C(C)C)[C@H]1C
inactive: Potency [1] | Potency [2]

CCCCCCCCCCCCCCCCCC(=O)OCCO
inactive: Potency [1] | Potency [2]

COC1C(O)C(OC2CCC3(C)C(CCC45CCC6C7(COC(=O)C7)OC4(O)C6(C)CCC35)C2)OC(C)C1OC1OC(CO)C(OC2OC(CO)C(O)C(O)C2O)C(O)C1O (centres undefined)
inactive: Potency [1] | Potency [2] | activity change, negative = inhibition [3] 0.42% [at 11.6 µM] | activity change, negative = thiol reactive [4] 19.5% [at 11.5 µM] | activity, negative = inhibition [5] 4.19% [at 11.6 µM]

Nc1nc(O)c(C2=C3C(=Nc4ccccc43)C(=O)NCC2)[nH]1
inactive: Potency [1] | Potency [2] | Potency [3] | Potency [4] | Potency [5]

O=S(=O)(O)Oc1ccc(C(c2ccc(OS(=O)(=O)O)cc2)c2ccccn2)cc1
inactive: Potency [1] | Potency [2]

CCCCCCCC(=O)CC[C@@H]1[C@@H](C/C=C\CCCC(=O)OC(C)C)[C@@H](O)C[C@H]1O
inactive: Potency [1] | Potency [2]

C/C=C(\C)C(=O)OC1C[C@@]2(COC(C)=O)O[C@H]2/C=C\[C@@]2(C)O[C@@H]2[C@H]2OC(=O)C(COC(C)=O)=C12 (some centres undefined)
active: Potency [4] 13 µM
inactive: Potency [1] | Potency [2] | Potency [3] | Potency [5]

O=C(OCCO)c1ccccc1O
inactive: Potency [1] | Potency [2]

FC(F)(F)c1ccc(CNc2ccc(Cc3c[nH]c4ncc(Cl)cc34)cn2)cn1
inactive: Potency [1] | Potency [2]

O=C(O)c1cc2ccccc2c(Cc2c(O)c(C(=O)O)cc3ccccc23)c1O
inactive: Potency [1] | Potency [2]

COc1cc(C#N)ccc1S(=O)(=O)Nc1ccc2c(c1)cc(C)c(=O)n2C
inactive: Potency [1] | Potency [2] | Potency [3] | Potency [4] | Potency [5]
